Values joined by “and” are separate entries in the source; they are usually repeats but may differ in a detail not shown here. Equal entries are not always repeated. The campaign covered roughly 420,000 compounds. About 64,000 (15%) were called active. Not shown: some 27% with an inconclusive outcome. Only a sample is shown. Values without a mark were called inactive. Calls come from the whole dose curve; as a rule, active = well fitted inhibition curve with a large enough effect; inconclusive = small, poorly fitted or top-dose-only effect; inactive = flat fitted curve, though single readings scatter.
assay: qHTS for Inhibitors of human tyrosyl-DNA phosphodiesterase 1 (TDP1): qHTS in cells in absence of CPT; conditions: DT40 Tdp1-/- hTDP1 cells, no CPT, ATP luminescence, 48 h; activity change, negative = growth inhibition: at 46.2 µM (top of the series); note: nearly all actives have a fitted effect of over 55% in size
How it was run: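 Cells were dispensed at 400 per well, compounds added by pin tool, plates incubated ≥48 hr at 37 °C, then CellTiter-Glo added for 30 min at room temperature before luminescence reading. Line: DT40 Tdp1-/- complemented with hTDP1; camptothecin omitted.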
% is set by controls: 0 for no effect and ±100 for the full control effect; potency is the fitted concentration of half-maximal effect.

SMILES	activity change, negative = growth inhibition	Potency
Cc1ccc2nc(NCCCNC(=O)c3cnccn3)c(C#N)cc2c1	-1.12%	–
COc1ccccc1C(=O)NCCC(=O)NC1=NCCS1	-8.48%	–
Cc1ccc(NC2CCCN(C(=O)CCC3(C)CC3)C2)cc1C (stereo not given)	-29.4%	–
CN1CCN(c2ncncc2-c2ccc(C(=O)N(C)C)cc2)CC1	2.5%	–
CCCNC(=O)c1ccc(N2CCC3(CC2)CC(c2ccc(Cl)cc2)=NO3)c([N+](=O)[O-])c1	–	20.6 µM (active)
COC(=O)c1cc(C(=O)CSc2nc(C)cc(C)n2)ccc1O	-0.488%	–
COc1ccc(-n2nnnc2SCC(=O)Nc2ccccc2)cc1	-28.3%	–
CSc1ccc(NC(=O)N2CC(C)OC(C)C2)cc1 (stereo not given)	-12.9%	–
O=[N+]([O-])c1cccc(C=NN=Cc2ccccc2O)c1	-0.122%	–
CC1CN(Cc2nc3c(c(=O)n(C)c(=O)n3C)n2Cc2cccc(Cl)c2)CC(C)O1 (stereo not given)	-12.8%	–
Cc1cc(NC(=O)OC(C)C)ccc1-c1ccc(NC(=O)OC(C)C)cc1C	-2.37%	–
CCC(=O)N(CCc1ccccc1)Cc1cc2cc(C)ccc2[nH]c1=O	-19.6%	–
CN(C)Cc1c(O)ccc2c(=O)c(-c3ccccc3Cl)coc12	-2.51%	–
COc1cccc(NC(=O)COc2cc(C)cc3oc(=O)cc(C)c23)c1	10.1%	–
O=C(O)C1CCN(C(=O)c2cc(F)cc3c2OCOC3)CC1	-1.32%	–
COc1cc(/C=N/Nc2ccc(C)cc2)cc(Br)c1O	4.09%	–
COC(=O)CSc1ncnc2c1cnn2-c1ccc(C)cc1C	-16.2%	–
O=C(NCCc1cccc(F)c1)C1CCCN(c2nc3ccccc3s2)C1 (stereo not given)	–	23.1 µM (active)
CCCCCc1ccc(-c2ccc(OCC)cc2)nc1	-15.2%	–
O=C(Nc1nnc(S(=O)(=O)N2CCCCCC2)s1)c1cccc(Br)c1	–	4.61 µM (active) and 20.6 µM (active)
COc1ccccc1OCC(O)CN1CCOCC1 (stereo not given)	-2.17%	–
COc1ccc(/C=N/OCc2ccccc2C#N)c(OC)c1	-22.7%	–
Cc1ccc(-n2cc(CN(C)Cc3nccn3C)c(-c3cccc(C)c3)n2)cc1	–	23.1 µM (active)
CC(=O)Cc1nsc(NC(=O)c2ccc(COc3ccc(C)cc3)o2)n1	1.76%	–
COc1ccc2ncc3c(-c4ccc(C)c(C)c4)nn(CC(=O)NC4CCCC4)c3c2c1	–	6.51 µM (active)
COc1cccc(NC(=O)COC(=O)/C=C/c2ccco2)c1	-27%	–
COc1ccc(C(=O)COC(=O)CCCC(=O)Nc2cc(C(F)(F)F)ccc2Cl)cc1	-26.7%	–
COc1ccc(CCNC(=O)C(=O)NCc2ccccc2C)cc1OC	6.43%	–

SMILES	activity change, negative = growth inhibition	Potency
CCC(C)CN1C(=O)CN(S(C)(=O)=O)CC1(C)C(=O)Nc1ccc2c(c1)OCCO2 (stereo not given)	-8.04%	–
Cc1ccc(Cl)cc1N(C)C(=O)C1CCCN(c2ncnc3onc(-c4ccc(F)cc4)c23)C1 (stereo not given)	–	4.11 µM (active)
CCC(=O)c1ccc(OCC(=O)Nc2ccc(N3CCCCC3)cc2)cc1	–	20.6 µM (active)
CCC(=O)NC(NCC1CCCO1)C(Cl)(Cl)Cl (stereo not given)	-1.9%	–
Cc1ccc(S(=O)(=O)N2CCN(C(=O)CCC(=O)NC3CCCc4ccccc43)CC2)cc1 (stereo not given)	-21.4%	–
COc1cccc(OC)c1C(=O)Nc1ccc2c(c1)n(C)c(=O)n2C	17.7%	–
O=C1Nc2ccc(Br)cc2/C1=N/N=C/C1=C(N2CCOCC2)C(=C\c2ccccc2)/CC1	–	23.1 µM (active)
CCOc1ccc(-n2cnnn2)cc1S(=O)(=O)N1CCC(C)CC1C (stereo not given)	-22.2%	–
O=C(NC1CCC(O)CC1)c1ccc(S(=O)(=O)NCc2ccco2)cc1 (stereo not given)	-15.6%	–
O=S1(=O)CCO[C@H]2Cc3ccccc3[C@H]2N1Cc1ccccc1	-21.9%	–
O=C(Cc1ccc([N+](=O)[O-])cc1)N/N=C/c1ccco1	11.1%	–
Cc1ccc(S(=O)(=O)NCCSc2ccccc2)cc1[N+](=O)[O-]	-20.9%	–
O=C(NCN1CCN(CCO)CC1)c1cnccn1	-12.6%	–
CN(C)S(=O)(=O)c1ccc(NC(=O)N2CCOCC2)cc1	-20.5%	–
COc1ccc(C2CC(c3cccs3)=NN2c2ccc(F)cc2)cc1OC (stereo not given)	-7.92%	–
COc1ccc(CCNC(=O)c2ccccc2-c2ccccc2C(=O)O)cc1OC	-10.3%	–
CCc1cccc(CC)c1NC(=O)Cn1c(=O)c(-c2cc(C)ccc2NC(C)=O)nc2ccccc21	1.16%	–
COc1ccccc1NC(=O)c1ccc(N2CC3CC(C2)c2cccc(=O)n2C3)c(NC(=O)c2cccnc2)c1 (stereo not given)	-3.69%	–
O=C(CC1SC(N2CCCC2)=NC1=O)Nc1ccc(C(=O)NCCc2ccc(F)cc2)cc1 (stereo not given)	-12.2%	–
COc1ccc(NS(=O)(=O)c2ccc(N3CCN(CCO)CC3)c([N+](=O)[O-])c2)cc1	–	3.66 µM (active)
CCCOc1ccccc1C1CC(=O)Nc2cc3c(cc21)OCO3 (stereo not given)	–	1.84 µM (active)
COC(=O)[C@@H]1C[C@@]2(O)[C@H](O)[C@H](O)[C@H](O)C[C@H]2N1Cc1ccc(C(C)(C)C)cc1	4.36%	–
COc1ccc(OC)c(C(=O)NC2CCCc3c2cnn3-c2cc(C)cc(C)c2)c1 (stereo not given)	–	16.4 µM (active)
CC(=O)Nc1ccc(NC(=O)CSc2ncnc3c2cnn3Cc2ccccc2)cc1	-11.7%	–
COc1cccc(NC(=O)N2C3CCCC2CC(NC(C)=O)C3)c1 (stereo not given)	22.8%	–
Cc1ccc(OCC(=O)N/N=C/c2ccncc2)cc1	-27.9%	–
Cc1noc(C)c1COc1ccccc1C(=O)N(C)CC(=O)Nc1cccc(F)c1	-19.2%	–
